Measured values taken from PubChem BioAssay AID687020 (Broad Institute, 2013).
The whole screen tested about 1,400 compounds, of which about 100 (7.1%) were called active. How the calls were made is not given here. The list is a sample of the results. Entries that show only a call come without a potency. Potency and affinity values are given separately.

Experiment: Vero cell toxicity, dose response, cytotoxicity control, plate reader, cherry-pick samples (AID 687020);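 further: compounds incubated with cells for three days before luminescence read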
Conditions: Vero cells toxicity; series mostly up to 19.5 µM
In the case of `O=S(=O)(Nc1nc(SCc2ccc(Cl)cc2)n[nH]1)c1ccc(F)cc1`, the outcome is reported as “inactive”. In the case of `Cc1ccc(C(=O)OCC(=O)Nc2ccccc2C(F)(F)F)cc1S(=O)(=O)N1CCCCC1`, the outcome is reported as “inactive”. With `O=C(NCCc1ccccc1)c1ccccc1NC(=O)C1CCCCC1C(=O)O` (stereo unspecified) the outcome was “inactive”. For `OC[C@@H]1[C@@H](c2ccccc2)C2(CN(Cc3nccs3)C2)N1Cc1cccnc1`, the outcome was “inactive”. For `C[C@@H]1CN([C@@H](C)CO)C(=O)c2cc(C#Cc3cccc(F)c3)cnc2O[C@@H]1CN(C)C(=O)C1CCC1`, the outcome was “inactive”. For `CC(=O)NC(c1cccc(F)c1)c1nc(-c2ccc(N(C)C)cc2)cs1` (stereo unspecified), the outcome was “inactive”. With `CC(C)CCCN1CCN=C1Nc1ccccc1` the outcome was “inactive”. For `CC1CCC(CN2C(Nc3ccccc3)=NC[C@@H]2C)CC1` (stereo partly specified), the outcome was “inactive”. For `Cc1ccc(/C=N/NC(=O)c2ccc(-n3cnnn3)cc2)cc1`, the outcome was “inactive”. In the case of `CS(=O)(=O)N1[C@@H]2CNC[C@H]1C2c1ccc(-c2ccccc2)cc1` (stereo partly specified), the outcome is reported as “inactive”. With `COc1ccc2c(c1)OC[C@H]1[C@H]2N2C(=O)c3cc(OC)ccc3NC(=O)[C@@]2(C)[C@H]1c1ccccc1` the outcome was “inactive”. For `CCOC(=O)C1CCN(C(=O)C2CC(=O)N(c3ccc4c(c3)OCCO4)C2)CC1` (stereo unspecified), the outcome was “inactive”. For `c1ccc(COCCCn2cc(-c3ccccc3)nn2)cc1`, the outcome was “inactive”. For `C[C@@H]1CN([C@H](C)CO)C(=O)c2cc(C#Cc3ccc(F)cc3)cnc2O[C@@H]1CN(C)C`, the outcome was “inactive”. For `CCCNC(=O)NC[C@@H]1[C@@H](c2ccc(C3=CCCC3)cc2)[C@@H](CO)N1C(=O)CC`, the outcome was “inactive”. In the case of `COc1ccccc1S(=O)(=O)N(C)C[C@H]1Oc2cc(C#CCC(C)C)ccc2S(=O)(=O)N([C@@H](C)CO)C[C@@H]1C`, the outcome is reported as “inactive”. With `N#C[C@H]1[C@H](c2ccc(C#CC3CCCCC3)cc2)[C@@H](CO)N1C(=O)Cc1ccccn1` the outcome was “inactive”. In the case of `CCc1c(C2(O)CCCCC2)[nH]c2c(C(=O)OC)cc(Cl)cc12`, the outcome is reported as “inactive”. For `Cc1ccc(S(=O)(=O)N2CCCCC2)cc1NC(=O)CCOc1ccccc1`, the outcome was “inactive”. With `COc1ccc(NC(=O)CN(C)CCOc2ccc(Cl)cc2)cc1OC` the outcome was “inactive”. For `CCN(CC)S(=O)(=O)c1ccc(N2CCOCC2)c(NC(=O)c2ccccc2)c1`, the outcome was “inactive”. With `O=C(COc1ccc2c(-c3ccccc3)cc(=O)oc2c1)NC1CCS(=O)(=O)C1` (stereo unspecified) the outcome was “inactive”. With `C[C@H](CO)N1C[C@H](C)[C@H](CN(C)C(=O)Nc2ccc(-c3ccccc3)cc2)OCc2ccccc2-c2c(n(C)c3ccccc23)C1=O` the outcome was “inactive”. With `CCOC(=O)C1=C(CS(=O)(=O)c2ccc(C)cc2)NC(=O)NC1c1cc(OC)c(O)c(OC)c1` (stereo unspecified) the outcome was “inactive”. In the case of `COc1ccccc1Cn1c(=S)[nH]c2cc(C(=O)N3CC(C)CC(C)C3)ccc2c1=O` (stereo unspecified), the outcome is reported as “inactive”. With `COc1ccccc1CNC(=O)CCCN1C(=O)NC2(CCCC2)C1=O` the outcome was “inactive”. With `CCc1ccc(NC(=O)COc2ccc3c(c2)OCO3)cc1` the outcome was “inactive”. With `CC1CCc2sc(C(=O)NN=C3CCCC3)cc2C1` (stereo unspecified) the outcome was “inactive”. With `CC(C)c1ccc(NC(=O)[C@H](NC(=O)[C@@H]2Cc3ccccc3CN2)c2ccccc2)cc1` the outcome was “inactive”. In the case of `COc1ccc(S(=O)(=O)N2CCC(C(=O)N[C@H](C(=O)NCc3ccccc3)C(C)C)CC2)cc1`, the outcome is reported as “inactive”. With `COc1ccc(NC(=O)Nc2cccc3c2O[C@H](CN(C)C(=O)NC2CCCCC2)[C@H](C)CN([C@@H](C)CO)C3=O)cc1` the outcome was “inactive”. For `CCCNC(=O)N1[C@H](CO)[C@H](c2ccccc2)[C@@H]1CNC(=O)c1ccc(F)cc1`, the outcome was “inactive”. With `COc1ccc(S(=O)(=O)N2CCCCCC2)cc1NC(=O)Cc1cccc(C(F)(F)F)c1` the outcome was “inactive”. In the case of `O=C(C1CC1)N1[C@@H](CO)[C@@H]2c3ccccc3NC[C@@H]21`, the outcome is reported as “inactive”. In the case of `O=C(NCc1ccccc1F)[C@H]1N[C@H]2c3ccc(-c4ccccc4F)c(=O)n3C[C@H]2[C@@H]1CO`, the outcome is reported as “inactive”. In the case of `C[C@H](NC(=O)[C@H]1N[C@H]2c3ccc(-c4cccnc4)c(=O)n3C[C@H]2[C@@H]1CO)c1ccccc1`, the outcome is reported as “inactive”. With `NC(=O)c1ccccc1NC(=O)COC(=O)C1(c2ccccc2)CC1` the outcome was “inactive”. With `CSCCC(NC(=O)COc1ccccc1)C(=O)OCCOc1ccc(C)cc1` (stereo unspecified) the outcome was “inactive”. With `COc1cc(OC)cc(C(=O)Nc2ccc(N3CCN(C(=O)c4cccs4)CC3)cc2)c1` the outcome was “inactive”. With `Cc1cccc(OCC(=O)Nc2ccc(N3CCN(C(=O)c4ccccc4)CC3)cc2)c1C` the outcome was “inactive”. With `C/C(CC(=O)Nc1ccc(Cl)c(Cl)c1)=N\NC(=O)Cc1ccccc1` the outcome was “inactive”. With `COc1ccc(S(=O)(=O)Nc2cccc3c2O[C@@H](CN(C)S(C)(=O)=O)[C@@H](C)CN([C@@H](C)CO)C3=O)cc1` the outcome was “inactive”. For `CCC(C)c1ccc(NC(=O)NCCN2CCCCC2)cc1` (stereo unspecified), the outcome was “inactive”. In the case of `OC(CSc1nnnn1-c1ccccc1)Cn1c2ccccc2c2ccccc21` (stereo unspecified), the outcome is reported as “inactive”. With `C[C@@H]1CCCCO[C@H](CN(C)S(=O)(=O)c2ccccc2)[C@@H](C)CN([C@@H](C)CO)C(=O)c2cc(NC(=O)c3ccncc3)ccc2O1` the outcome was “inactive”. In the case of `CCC(N=c1cc(-c2ccc(OC)c(OC)c2)oc2ccc(C)cc12)C(=O)O` (stereo unspecified), the outcome is reported as “inactive”. In the case of `CN(C)S(=O)(=O)N1CCC(Oc2ccc(C(=O)N3CCCCCCC3)cc2)CC1`, the outcome is reported as “inactive”. For `O=C(NCC1CC1)c1onc(CSc2ccc(F)c(F)c2)c1C(=O)NCC1CC1`, the outcome was “inactive”. For `O=C(O)CCCCCCCCc1cn(CCc2c[nH]c3ccccc23)nn1`, the outcome was “inactive”. In the case of `COc1ccc(CC(=O)NC2CCCCCC2)c(OC)c1`, the outcome is reported as “inactive”. For `COc1ccc(S(=O)(=O)N2CCN(CC(=O)NC3CC3)CC2)cc1`, the outcome was “inactive”. In the case of `CC12CCC(=O)N1C(C(=O)Nc1nc(-c3ccccc3)cs1)CS2` (stereo unspecified), the outcome is reported as “inactive”. In the case of `C[C@@H]1CCCCO[C@H](CN(C)S(C)(=O)=O)[C@@H](C)CN([C@H](C)CO)C(=O)c2cc(NC(=O)CCC(F)(F)F)ccc2O1`, the outcome is reported as “inactive”. With `O=C(Cn1cnc2c(NCc3ccccc3)ncnc21)NCC1CCCO1` (stereo unspecified) the outcome was “inactive”. With `CCCN1Cc2cccc(C(=O)Nc3ccc4c(c3)OCCO4)c2C1=O` the outcome was “inactive”. For `Cn1cc([C@]2(O)C(=O)Nc3ccccc32)c2ccccc21`, the outcome was “inactive”. With `CN1c2ccc(Br)cc2[C@@H]2[C@@H](CCN2S(=O)(=O)c2ccccc2)[C@H]1CO` the outcome was “inactive”. In the case of `Cc1ccccc1NS(=O)(=O)c1ccc(S(=O)(=O)N2CCCC2)cc1`, the outcome is reported as “inactive”. In the case of `CCN(CC(=O)Nc1c(F)cccc1F)C(=O)C1CCN(S(=O)(=O)c2ccc(F)cc2)CC1`, the outcome is reported as “inactive”. For `C/C=C/c1ccc([C@H]2[C@@H](CO)N(C(=O)C3CCC3)[C@@H]2CNC(=O)NC(C)C)cc1`, the outcome was “inactive”. In the case of `CC(O)(c1cccc(F)c1)c1nc(/C=C/c2ccccc2)cs1` (stereo unspecified), the outcome is reported as “inactive”. In the case of `CC(OC(=O)c1ccc(O)cc1)C(=O)Nc1nc(-c2ccccc2)cs1` (stereo unspecified), the outcome is reported as “inactive”. For `COc1ccc(-c2csc(C(O)c3cccc(OC)c3)n2)cc1` (stereo unspecified), the outcome was “inactive”. With `N#Cc1cccc(-c2ccc(C3[C@@H]4CN(C(=O)c5cccnc5)C[C@H]3N4)cc2)c1` (stereo partly specified) the outcome was “inactive”. With `C[C@H](CO)N1C[C@H](C)[C@H](CN(C)C(=O)NC2CCCCC2)Oc2ccc(NC(=O)Cn3cnnn3)cc2C1=O` the outcome was “inactive”. With `O=C(C1CCCCC1)N1C[C@H](O)[C@@H](n2cc(C3CC3)nn2)C[C@@H]1c1ccccc1` the outcome was “inactive”. For `CCCCCC(=O)N1C[C@@H](O)[C@H](n2cc(COC(=O)c3ccccc3)nn2)C[C@@H]1c1ccc(C)cc1`, the outcome was “inactive”. For `CCc1c(C2CC2)ncn1Cc1cccc(-c2ccccc2)c1`, the outcome was “inactive”. For `FC(F)(F)c1nc2ccccc2n1CCNc1nc(CN2CCCCC2)cs1`, the outcome was “inactive”. With `CN(C)c1cccc(C(=O)Nc2cc(C(F)(F)F)ccc2-n2cnc3ccccc32)c1` the outcome was “inactive”. For `O=S1(=O)N[C@@H](Cc2ccccc2)COc2cc(N3CCOCC3)ccc21`, the outcome was “inactive”. For `COc1ccc(NC(=O)N[C@@H]2CC[C@@H](CCNS(=O)(=O)c3cccc(Cl)c3)O[C@@H]2CO)cc1`, the outcome was “inactive”. For `O=C(Cc1cccnc1)N[C@H]1CC[C@@H](CCn2cc(Cc3ccccc3)nn2)O[C@H]1CO`, the outcome was “inactive”. With `COc1ccc(S(=O)(=O)N[C@H]2CC[C@@H](CCNC(=O)CN3CCOCC3)O[C@H]2CO)cc1` the outcome was “inactive”. For `c1ccc(-c2cn(C[C@H]3CC[C@@H]([C@@H]4CC[C@H](Cn5cc(-c6ccccc6)nn5)O4)O3)nn2)cc1`, the outcome was “inactive”. For `CCCCN(C(=O)c1ccc2c(c1)NC(=O)CS2)c1ccccc1`, the outcome was “inactive”. With `O=C(OCc1ccccc1)N1CCCC2CC1c1ccccc12` (stereo unspecified) the outcome was “inactive”. In the case of `CSCCC(NS(=O)(=O)c1cccs1)C(=O)NCc1ccccc1` (stereo unspecified), the outcome is reported as “inactive”. With `COc1ccc(C)cc1NC(=O)C(c1ccccc1)N1CCN(CC(=O)N2CCOCC2)CC1` (stereo unspecified) the outcome was “inactive”. In the case of `COc1ccc2c3c(n(C)c2c1)[C@H](CO)N(Cc1ccccc1F)CC31CCN(C(C)=O)CC1`, the outcome is reported as “inactive”. With `CN1C(C(=O)NCc2ccc(OC(F)(F)F)cc2)CC2Cn3c(nc4ccccc43)C21` (stereo unspecified) the outcome was “inactive”. With `COCCNC(=O)CCC1CCN(Cc2ccc(-c3ccccc3)cc2)CC1` the outcome was “inactive”. For `COc1cccc(CC(=O)OCC(=O)Nc2nnc(-c3ccccc3)o2)c1`, the outcome was “inactive”. In the case of `COc1ccc(C(CNS(=O)(=O)c2ccc(NC(C)=O)c(OC)c2)N2CCCC2)cc1` (stereo unspecified), the outcome is reported as “inactive”. With `COc1ccc(C(CNC(=O)CCNC(=O)c2ccc(Br)cc2)N2CCOCC2)cc1` (stereo unspecified) the outcome was “inactive”. For `CCCCN1C(N)=NC[C@@H]1C(C)O` (stereo partly specified), the outcome was “inactive”. In the case of `O=C(COc1ccccc1)NCC(=O)N/N=C/c1ccc(Br)cc1`, the outcome is reported as “inactive”. With `O=C(CCn1cncn1)N1CCCC(N2CCN(c3ccc(F)cc3)CC2)C1` (stereo unspecified) the outcome was “inactive”. In the case of `CCN(CC)CC(=O)N1CCCC(N2CCN(c3cccc(C(F)(F)F)c3)CC2)C1` (stereo unspecified), the outcome is reported as “inactive”. For `O=C(c1cc(C2CC2)on1)N1CCCC(N2CCN(c3cccc(C(F)(F)F)c3)CC2)C1` (stereo unspecified), the outcome was “inactive”. In the case of `C[C@@H]1CCCCO[C@H](CN(C)Cc2ccc(Cl)c(Cl)c2)[C@H](C)CN([C@@H](C)CO)C(=O)c2cc(NC(=O)c3ccccc3)ccc2O1`, the outcome is reported as “inactive”.
